HIV RNase H inh-1: blocks HIV-1 RNase H cleavage of RNA/DNA duplex. RT-RNase H RNA/DNA duplex cleavage, fluorescence. inhibition, % at 10 µM. 1.9% of 65,000 active. P04585; in the data active = inhibition above about 50%
RmlC RmlD mix: inhibitors of RmlC and RmlD coupled enzymes. RmlC/RmlD coupled enzyme inhibition, 384-well mixture HTS. inhibition, % at 5.5 µM. 0.39% of 110,000 active; in the data active = inhibition above about 30%, passing the limit was not always enough; inconclusive = no clear call, values can overlap the other calls
HIV RNase H inh-2: confirmation of HIV-1 reverse transcriptase RNase H inhibitors; shares compounds with HIV RNase H inh-1; Recombinant RT RNase H, fluorescent RNA/DNA duplex cleavage; inhibition, % at 10 µM; 39% of 1,000 active; AID 651; in the data active = inhibition above about 48%; inconclusive = no clear call, values can overlap the other calls
Starred values were filed as active, the others as inactive; ? = inconclusive; . = no result given. Many of the other results were omitted from the sample, so hits are more common in it than they were.

SMILES | HIV RNase H inh-1 | RmlC RmlD mix | HIV RNase H inh-2
CCn1c(SCC(=O)Nc2oc(-c3ccccc3)c(-c3ccccc3)c2C#N)nnc1-c1ccco1 | 64.1* | 11.6 | 13.5
Cn1c(=O)[nH]c(=O)c2c1nc(N1CCN(c3cccc(Cl)c3)CC1)n2CCCc1ccccc1 | 55.9* | 3.1 | 1.3
CCOc1ccc(C(=O)Nc2cc(C)c3c(=O)oc4ccccc4c3n2)cc1 | 65.4* | 9.5 | 19.6
C#CC(CC)(CC)NC(=S)Nc1cccc(C(C)=O)c1 | . | -8.3 | .
O=C1C2C3C=CC(C3=C(c3ccccc3)c3ccccc3)C2C(=O)N1Cc1ccccc1 (stereo unspecified) | . | 5.4 | .
Cc1cc(=O)n2nc(N3CCCC3C(=O)NCCCN3CCCCC3)sc2n1 (stereo unspecified) | -13.9 | 8.4 | .
CCCCNC(=O)c1ccc2c(c1)N(CC)C(=O)c1ccccc1S2(=O)=O | -7.1 | -2.1 | .
CC(=O)Oc1ccc(N2C(=O)C3C4C=CC(CO)(O4)C3C2=O)cc1 (stereo unspecified) | . | 22.8 | .
CC(=O)c1ccc(N2CCC(c3cc(-c4ccc(Cl)cc4Cl)n[nH]3)CC2)c([N+](=O)[O-])c1 | . | -9.3 | .
COc1ccc(CCn2c(SCC(=O)Nc3cc(C)on3)nc3ccccc3c2=O)cc1OC | -0.2 | . | .
CN(C)S(=O)(=O)c1ccc(NC(=O)CN2CCN(C(c3ccccc3)c3ccccc3)CC2)cc1 | . | -7.0 | .
Cc1cc(C)c(C#N)c(=N)o1 | 92.8* | . | 73.8*
COc1cc(OC)c2c(O)c3c(c(-c4c5c(c(O)c6c(OC)cc(OC)cc46)CO[C@@H](C)[C@H]5O)c2c1)[C@H](O)[C@H](C)OC3 | . | 12.4 | .
CC(=O)NC(CC(C)C)C(=O)NC(CO)C(=O)NC(CCC(=O)O)C(=O)NC(C)C(=O)NC(CC(C)C)C(N)=O (stereo unspecified) | . | 10.4 | .
Cc1ccc(OCC(=O)Nc2ccc(O)c(-c3nc4ccccc4o3)c2)cc1 | 70.2* | . | 26.4
CCCN(CCC)S(=O)(=O)c1ccc(C(=O)Nc2nnc(-c3cccc(OC)c3)o2)cc1 | 68.3* | . | 88.9*
COc1ccc(-c2nnc3sc(-c4c(OC)cccc4OC)nn23)cc1 | 2.0 | . | .
CCCCCSc1nc2c(c(=O)[nH]c(=O)n2C)n1CC | 72.8* | -2.7 | 41.9
CC(=O)Oc1oc(-c2ccccc2)nc1C=Nc1ccccc1 | . | 19.7 | .
Cc1cc(OCC(=O)NCCCN2CCOCC2)cc(C)c1Cl | 2.8 | 4.0 | .
COCCN1C(=O)N[C@@H](c2ccccc2)[C@H](C(=O)OC)[C@H]1C | . | 4.0 | .
CCOC(=O)c1c(NC(=O)CSc2nnc(-c3cccnc3)n2Cc2ccco2)sc(C)c1C | 1.0 | . | .
O=C(NCc1ccco1)c1c2c(nc3ccccc13)CCC2 | 64.8* | . | 21.9
Fc1ccccc1CSc1nc2ncccc2[nH]1 | 87.6* | 6.8 | 60.4*
COc1ccc(C2C(C(C)=O)=C(C)N=c3s/c(=C/c4ccc5c(c4)OCO5)c(=O)n32)cc1 (stereo unspecified) | 69.6* | . | 53.6*
SMILES | HIV RNase H inh-1 | RmlC RmlD mix | HIV RNase H inh-2
CCC(=O)c1cc2c(C)cc(=O)oc2c(C)c1OC | . | -3.6 | .
Cc1[nH]c(=S)c(C#N)c(C)c1C(=O)Nc1ccccc1 | . | -8.4 | .
CCOC(=O)c1ccc(N=Cc2nc(-c3ccccc3)oc2OC(C)=O)cc1 | 75.1* | 10.9 | 1.2
O=C(CN1CCN(S(=O)(=O)c2ccc(Cl)cc2)CC1)Nc1ccc2c(c1)OCCO2 | -7.0 | -13.7 | .
O=C(CSC1=NCCS1)Nc1ccc(S(=O)(=O)NC2CCCCC2)cc1 | . | -6.2 | .
CC(NC(=O)C1CCCCC1)C(c1cccs1)N1CCN(C)CC1 (stereo unspecified) | -5.0 | -4.4 | .
Cc1ccc(Nc2c(-c3ccc(C)o3)nc3cnccn23)cc1 | . | 12.4 | .
O=C(CSc1nc2ccccc2c2nc3ccccc3n12)NCc1ccco1 | 84.0* | 1.9 | 63.8*
Cc1ccc(-c2noc(CCC(=O)N(C)c3ccccc3C)n2)cc1 | -4.7 | 6.3 | .
CCn1c2ccccc2c2cc(/C=N/n3cnnc3)ccc21 | -52.2 | 5.1 | .
O=C(Cn1cc2c(n1)CCCC2)Nc1cc(-c2cccc(Cl)c2)no1 | -0.2 | ? | .
O=S(=O)(N/N=C\C=C\c1ccccc1)c1ccc(Cl)cc1 | . | 16.6 | .
COc1ccc(C2c3c(oc4ccc(Cl)cc4c3=O)C(=O)N2Cc2ccco2)cc1OC (stereo unspecified) | 93.9* | . | 59.9*
CCOC(=O)c1c(NC(C)=O)sc2c1CCCNC2=O | -15.2 | -4.9 | .
CCCn1c(C)nc2c(c1=O)c1nc3ccccc3nc1n2-c1ccc2c(c1)OCCO2 | 12.8 | . | .
C=CCOC(=O)C1=C[C@@H](c2cn(C(C)=O)c3ccccc23)C[C@@H](OCc2ccc(CO)cc2)O1 | . | -9.6 | .
COc1ccc2[nH]cc(CCN=C3SCC(=O)N3C)c2c1 | 79.2* | -9.4 | 23.7
Cc1nnc(Sc2nc3c(c(=O)n(C)c(=O)n3C)n2Cc2ccc(Cl)cc2)s1 | -19.2 | . | .
CCOC(=O)c1cccc(NC(=O)c2c(NCc3ccccc3)[nH]c(=O)[nH]c2=O)c1 | . | 5.4 | .
CCOc1cc2[nH]c(=O)n(CC3CCC(C(=O)NC(C)CC)CC3)c(=O)c2cc1OCC (stereo unspecified) | -0.1 | . | .
COCCn1nnnc1C(c1ccc(O)c(OC)c1)N1CCc2ccccc2C1 (stereo unspecified) | 61.2* | -7.6 | -2.9
Cc1cnc(-c2nnc(N(C)C(=O)C3CCOC3)s2)cn1 (stereo unspecified) | -2.4 | . | .
Cc1ccc2[nH]c(=O)c(CN(Cc3ccccc3Cl)C(=O)N3CCOCC3)cc2c1 | -8.5 | 21.9 | .
Cc1ccc2cc(CCNC(=O)CC(C)C)c(=O)[nH]c2c1 | -9.9 | 8.6 | .
COc1ccc(C(=O)c2ccc(OC)c(OC)c2)cc1OC | -36.7 | -12.2 | .
SMILES | HIV RNase H inh-1 | RmlC RmlD mix | HIV RNase H inh-2
C=CCn1c(COc2cccc3ccc(C)nc23)nnc1SCC(N)=O | -7.5 | -8.8 | .
COCC(=O)N(C)c1nnc(-c2cnc(C)cn2)s1 | -18.6 | -9.1 | .
Cc1cccn2c(=O)c3cc(C(=O)N4CCN(C(=O)c5ccco5)CC4)n(C)c3nc12 | -4.8 | . | .
CCOC(=O)c1cnc(SC)nc1Oc1cccc(NS(=O)(=O)c2ccc(C)cc2)c1 | . | 1.7 | .
O=C1CC(N2CCN(c3ccc(O)cc3)CC2)C(=O)N1Cc1cccs1 (stereo unspecified) | 80.7* | -4.9 | 19.7
COc1ccc(S(=O)(=O)NCC2CCC(C(=O)N3CCC4(CC3)OCCO4)CC2)cc1 (stereo unspecified) | 4.6 | 3.5 | .
COc1ccc(C2CC(=O)C(C=NCCN3CCN(C(C)=O)CC3)=C(O)C2)cc1 (stereo unspecified) | . | 10.7 | .
COCCCOc1ccnc(CS(=O)c2nc3ccccc3[nH]2)c1C (stereo unspecified) | . | -6.2 | .
Cc1cccc(-n2c(O)c(C=Nc3ccc4c(c3)OCO4)c3ccccc3c2=O)n1 | 65.3* | -5.6 | 23.1
COc1cc(C2CC(=O)N3CN(c4ccccc4C)CSC3=C2C#N)cc(OC)c1OC (stereo unspecified) | 66.4* | -14.1 | 83.3*
COC(=O)C(CC(C)C)N1CCC(=O)c2ccccc2S1(=O)=O (stereo unspecified) | . | 0.1 | .
COc1cc(C(=O)OCC(=O)Nc2cc(C)on2)ccc1OCc1ccccc1Cl | 51.7* | 17.2 | 20.8
CC(=O)NCC1=C(NC(C)=O)C2CC1C(C)(C)C2C (stereo unspecified) | -0.8 | . | .

Bioassay records as filed in PubChem.
